An excerpt weighted towards active compounds, which were near 0.83% of everything screened.
Six1-Eya2 blk: inhibitors of human Six1/Eya2 interaction. Q15475+O00167. AlphaScreen GST-Six1/His-Eya2 binding, biochemical; stronger effect = lower value. activity change, % (test concentration not listed). 360,000 tested, 0.56% active; also: % is scaled to controls: 0 for no effect and ±100 for the full control effect
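Homogeneous AlphaScreen proximity assay pairing GST-Six1 with His-tagged Eya2 (added as 5X mix: 250 nM and 500 nM) in 50 mM Tris pH 8.0, 300 mM NaCl, 1 mM TCEP. Glutathione donor and nickel acceptor beads; 1 h, 37 °C, dark.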
GLS inh: glutaminase GLS (human) inhibition; Potency, µM (top dose mostly 45.5 µM), for the others: at the highest dose activity change, negative = inhibition, hits mostly inhibitors; O94925; 410,000 tested, 0.21% active; GLS enzymatic activity, qHTS titration; active = well fitted inhibition curve with a large enough effect; inconclusive = small, poorly fitted or top-dose-only effect, or another doubt; inactive = no such curve, though single readings can be large or run the other way; also: potency is read from the fitted curve at half-maximal effect; % is scaled to controls: 0 for no effect and ±100 for the full control effect
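hKGA in 45 mM KH2PO4 pH 8.2, 0.02% Tween-20 with pin-transferred compounds; 1 mM L-glutamine (stock) plus glutamate oxidase/HRP/Amplex Red coupling added. Fluorescence read initially and after 30 min at RT.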
Menin MLL FP FL: menin-MLL binding inhibition, fluorescein peptide; 290,000 tested, under 10 active; Fluorescence polarization, fluorescein-MLL peptide displacement from menin; FP activity change, % at 61.4 µM; active = well fitted curve in the direction sought with a large enough effect in the polarisation, not every such curve was filed as active; inconclusive = small, poorly fitted or top-dose-only effect, or effect the other way, or a change in a side signal; inactive = no such curve, though single readings can be large or run the other way; the % refers to the polarisation; also: % of control where 0% means no effect
CtBP-E1A blk: blocks the CtBP interaction with E1A. AlphaScreen GST-E1A/His-CtBP binding, 1536-well; stronger effect = lower value. activity change, % (test concentration not listed). 340,000 tested, 0.49% active. AID 651724; also: % is scaled to controls: 0 for no effect and ±100 for the full control effect
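Protein mix (5X: 125 nM each GST-E1A, His-CtBP) was incubated with pinned compound 2 h at 37 deg C in dark, in 50 mM Tris pH 8.0 buffer with 300 mM NaCl. Glutathione donor and nickel acceptor beads followed; AlphaScreen signal read after 1 h.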
Menin-MLL TR inh: menin-MLL binding inhibition, Texas Red mutant peptide; Menin + Texas Red MLL mutant peptide, fluorescence polarization; Potency, µM (titrated, usually from 61.6 µM), for inactives: at the top dose FP activity change, negative = inhibition, actives largely listed as inhibitors; 270,000 tested, 0.23% active; active = well fitted inhibition curve with a large enough effect in the polarisation, with a control signal flat, not every such curve was filed as active; inconclusive = small, poorly fitted or top-dose-only effect, or effect the other way, or a change in a side signal; inactive = no such curve, though single readings can be large or run the other way; the % refers to the polarisation; also: potency is read from the fitted curve at half-maximal effect; % of control where 0% means no effect
Target sequence (O00255 whole entry, looked up): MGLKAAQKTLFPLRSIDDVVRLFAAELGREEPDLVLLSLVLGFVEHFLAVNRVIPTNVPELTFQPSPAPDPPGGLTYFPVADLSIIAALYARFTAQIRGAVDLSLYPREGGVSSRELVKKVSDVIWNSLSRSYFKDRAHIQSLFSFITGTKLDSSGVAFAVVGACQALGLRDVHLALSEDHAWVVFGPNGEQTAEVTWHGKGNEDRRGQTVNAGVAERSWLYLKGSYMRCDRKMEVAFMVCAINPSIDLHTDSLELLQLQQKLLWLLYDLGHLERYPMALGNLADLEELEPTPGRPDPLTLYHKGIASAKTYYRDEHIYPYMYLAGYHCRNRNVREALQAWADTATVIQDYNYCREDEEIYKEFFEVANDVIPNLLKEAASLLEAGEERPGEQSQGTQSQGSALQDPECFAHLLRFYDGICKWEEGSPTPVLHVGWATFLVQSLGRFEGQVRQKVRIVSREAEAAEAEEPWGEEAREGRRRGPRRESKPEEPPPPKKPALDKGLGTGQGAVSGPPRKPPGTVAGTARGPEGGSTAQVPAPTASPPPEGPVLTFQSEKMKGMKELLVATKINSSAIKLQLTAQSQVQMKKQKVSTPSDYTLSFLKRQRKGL
MLL CXXC-DNA inh: blocks binding of human MLL CXXC domain to DNA; Q03164; MLL-CXXC / FITC-HOXA9 DNA fluorescence polarization; Potency, µM (titrated, usually from 115 µM), for the others: at the highest dose activity change, negative = inhibition, most hits filed as inhibitors; 290,000 tested, 0.037% active; AID 2662; active = well fitted inhibition curve with a large enough effect in the polarisation, with a control signal flat, not every such curve was filed as active; inconclusive = small, poorly fitted or top-dose-only effect, or effect the other way, or a change in a side signal; inactive = no such curve, though single readings can be large or run the other way; the % refers to the polarisation; also: potency is read from the fitted curve at half-maximal effect
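Purified MLL-CXXC (added from a 7 uM solution) was preincubated 5 min at ambient with pinned compounds in 50 mM Tris-HCl pH 7.5, 50 mM NaCl, 1 mM DTT, 0.05% BSA. Fluorescein-labeled HOX-A9 DNA (50 nM solution) followed, 30 min, then polarization read.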
Numbers without * were called inactive; ? = inconclusive; / = not tested or not shown; [ ] = another dose, or the depositor's remark. Rule as the data show it, unless noted: active = activity change below about -65%; inconclusive = mostly about -30% to -63%; inactive = weaker than that.

SMILES	Six1-Eya2 blk	GLS inh	Menin MLL FP FL	CtBP-E1A blk	Menin-MLL TR inh	MLL CXXC-DNA inh
CC(=O)Nc1ccc(SCC(c2ccccc2)N2CCN(CC(C)C)CCC2=O)cc1 (centres undefined)	/	/	-0.2	/	-1.4%	/
CC(C1OC(C)(C)C(O)C1O)C1CC[C@@]2(C)C3=CCC4C(C)(C)C(=O)CC[C@]4(C)C3CC[C@@]12C (some centres undefined)	/	/	3.6	/	13.8%	/
CCCN[C@@H](C)C(=O)Nc1ccccc1C	/	-3.7%	4.8[24.8 µM]	/	-10.9%[24.8 µM]	3.8%
CCc1cc2c(=O)[nH]c(-c3ccccn3)nc2s1	-91.7*	-2.4%	10.6	3.1	5.7%	8.1%
O=C(c1cccc(F)c1)N1CCC2(CC1)CCN(c1ncccn1)CC2	/	/	1.5	/	-9.4%	/
O=C(Nc1ccc2nc3n(c(=O)c2c1)CCCC3)c1cccc([N+](=O)[O-])c1	-66.0*	1.1%	-0.1	-0.4	0.9%	-4.5%
CN(Cc1ccccc1)C(=O)c1[nH]cnc1C(=O)Nc1nccs1	-73.6*	5.7%	/	?	/	/
CC[C@H](c1ccccc1)c1noc(CCN(CC)CC)n1	/	6.2%	/	/	/	/
O=C(NNC(=O)c1ccccn1)c1ccc(OC(F)F)cc1	-84.4*	0.3%	/	-78.0*	/	/
CCOC(=O)CN[C@@H](C(=O)N1CC[C@H]1C(=O)NCc1ccc(/C(N)=N/O)cc1)C1CCCCC1	/	23.4%	/	/	/	/
Cc1cc(NC(=O)CSc2nnc(C)o2)no1	?	-0.5%	/	-85.7*	/	16.6%
Cc1noc(NS(=O)(=O)c2ccc(N/C=C\C(=O)c3ccc(Br)cc3)cc2)c1C	-21.5	14.1%	1.9	/	?	-8.2%
COC(=O)c1ccc(C(NC(=O)OCc2ccccc2)/C(=C/[C@@H](C)C(=O)NCc2cc(C)n(C)n2)c2cccnc2)cc1 (some centres undefined)	/	/	-4.9	/	14.9%	/
Oc1c(C(Nc2ccccn2)c2cccnc2)cc(Cl)c2cccnc12 (centres undefined)	-90.5*	9.7%	1.6	-88.6*	9.2%	0.5%
CCOc1cccc(C2C(C#N)=C(N)Oc3cc(C)[nH]c(=O)c32)c1OCC (centres undefined)	0.6	11.8%	-0.7	/	/	?
CCCn1c(C)nc2c(NCC(C)(C)CN(C)C)nc(C)nc21	/	/	-9.6	/	-1.7%	/
O=C(OCC1(COC(=O)c2cccnc2)CCCC(COC(=O)c2cccnc2)(COC(=O)c2cccnc2)C1O)c1cccnc1	/	-2.2%	/	/	/	/
COc1ccc(/C=N/N2C(C)CCCC2C)cc1O (centres undefined)	0.3	11.2µM*	-2.2	3.5	6.4%	?
CCN(CC)S(=O)(=O)c1cc(OC)ccc1N=Nc1ccc(O)c2ncccc12	-91.5*	1.5%	8.7	/	?	4.6%
O=c1c2sc3ccccc3c2n(Cc2ccc(Cl)cc2)c(=O)n1Cc1ccco1	/	-12.6%	/	/	/	/
CCN(CC)c1ccc(/C=N/NC(=O)c2ccc3nc[nH]c3c2)c(O)c1	?	?	-0.6	-75.5*	/	47.0%
COc1ccc(C(NC(=O)c2cccnc2)c2cc(Cl)c3cccnc3c2O)cc1OC (centres undefined)	-91.2*	1.5%	?	-92.3*	?	?
CS[C@@H]1SC[C@H]2C(=O)N(C)C(C(C)C)C(=O)OC[C@@H](NC(=O)c3cnc4ccccc4n3)C(=O)N[C@@H](C)C(=O)N(C)[C@H]1C(=O)N(C)C(C(C)C)C(=O)OC[C@@H](NC(=O)c1cnc3ccccc3n1)C(=O)N[C@@H](C)C(=O)N2C (some centres undefined)	/	/	0.9	/	?	/
CN(Cc1ccccc1)C(=O)C1CCN(S(=O)(=O)c2cccc3nonc23)CC1	4.4	10µM*	5.3	0.6	-1.1%	-2.1%
COc1cc(OC)cc(-c2nnc3n2N=C(c2ccc(OC)cc2OC)CS3)c1	/	/	-4.2	/	15.6%	/
SMILES	Six1-Eya2 blk	GLS inh	Menin MLL FP FL	CtBP-E1A blk	Menin-MLL TR inh	MLL CXXC-DNA inh
O=C(O)c1cc(N2N=C(C(F)(F)F)/C(=C/C=C/c3ccco3)C2=O)ccc1Cl	-78.2*	8.91µM*	?	-11.1	?	14.2%
COc1ccc(C(=O)Nc2nc3ccccc3[nH]2)cc1OC	-10.3	-7.4%	2.2	-6.2	-20.8%	-16.5%
COC(=O)c1ccc(NC(=O)C2C3C=CC(C3)C2C(=O)O)cc1 (centres undefined)	6.2	4.1%	0.4	4.0	-10.5%	-5.3%
O=C(c1ccccc1)c1nn(-c2ccc(Cl)cc2)c(=O)cc1C(F)(F)F	-15.4	-5.1%	0.0	?	/	25.5%
COc1ccc(/C=C2\CCn3c2nc2cc(C(=O)O)ccc2c3=O)cc1OC	-21.1	?	-1.3	-7.3	?	13.1%
O=C(Nc1ccc(C(F)(F)F)cc1)C1(c2cccs2)CCOCC1	/	0.8%	/	/	/	/
Cc1c(OCc2ccc(C(=O)O)cc2)ccc2c(-c3ccccc3)cc(=O)oc12	-73.6*	14.0%	-1.3	1.1	/	-2.5%
CCCCC(=O)NC(c1ccco1)c1cc(Cl)c2cccnc2c1O (centres undefined)	?	?	2.8	/	2.8%	-17.5%
O=C(O)CCC(=O)Nc1ccc(Cc2ccc(NC(=O)CCC(=O)O)c(O)c2)cc1O	1.7	1.41µM*	0.7	3.7	6.5%	0.9%
CC(=O)OCC(=O)[C@@]12OC(C)(C)O[C@@H]1C[C@H]1[C@H]3C[C@H](F)C4=CC(=O)C=C[C@@]4(C)[C@]3(F)[C@H](O)C[C@@]12C	/	-4.7%[20 µM]	-0.8[24.8 µM]	/	-1.2%[24.8 µM]	-4.8%[51.4 µM]
CCCc1cc(=O)oc2cc(C)c(CN3CCCC3)c(O)c12	-21.7	10µM*	7.0	4.9	?	0.4%
Cc1nnc(SCC(=O)Nc2nccs2)o1	?	-0.5%	/	-73.2*	/	2.4%
CN(C)c1ccc(CN2CCC(C(=O)NC(c3ccc(F)cc3)c3ccc4ccccc4n3)CC2)cc1 (centres undefined)	-65.7*	28.7%	/	?	/	/
CC(C)OC(=O)C(C(=O)C(F)(F)F)c1cc(NS(=O)(=O)c2ccc3ccccc3c2)c2ccccc2c1O (centres undefined)	?	23.0%	-1.3	-68.1*	19.0%	2.9%
Cc1ccc(/C=C2\S/C(=N/S(=O)(=O)c3cccs3)NC2=O)cc1	-66.6*	?	0.0	/	/	0.1%
C/C(=N\Nc1ncc(Cl)cc1Cl)c1ccccn1	-86.9*	-8.8%	-20.4	-66.2*	-8.1%	?
Cc1[nH]c2ccccc2c1CCNC(=O)c1ccc2c(c1[N+](=O)[O-])C(=O)c1ccccc1C2=O	-73.3*	4.7%	?	10.7	?	-11.3%
COc1cc(C(=O)O)c2c(c1C)OC(=O)c1c(C)cc(O)c(C=O)c1O2	4.0	5.62µM*	/	2.7	/	/

Source: PubChem BioAssay
